Measurements published in PubChem BioAssay AID1117319 (Southern Research Institute, 2015).
“And” between values parts separate entries of the source, which are not always exact repeats. Equal entries are not always repeated. Among all 260,000 compounds or so, about 1,500 (0.58%) were called active. Not shown: some 5% with an inconclusive outcome. Only a sample is shown. Measured potencies and affinities stand elsewhere. Values without a mark were called inactive.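 The calls were made as follows: active = inhibition above a set limit at one or more doses, reproduced on every date tested; inconclusive = results disagree between test dates, or hit never tested in dose response; inactive = the rest.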

Each compound was assayed against Virion infectivity factor (Human immunodeficiency virus type 1 group M subtype B (isolate BH10)) + Virion infectivity factor (Human immunodeficiency virus type 1 group M subtype B (isolate BRU/LAI)) + Virion infectivity factor (Human immunodeficiency virus type 1 group M subtype B (isolate PCV12)) + Virion infectivity factor (Human immunodeficiency virus type 1 group M subtype B (isolate HXB2)) + DNA dC->dU-editing enzyme APOBEC-3G (Homo sapiens) (UniProt P69720+P69721+P69722+P69723+Q9HC16) (assay: inhibitors of Vif binding to APOBEC3G peptide, primary screen, biochemical, TR-FRET, GST-Vif 1-94, biotin-A3G peptide, dose response retest (AID 1117319;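 also: Vif residues 1-94 fused to GST binding biotinylated APOBEC3G peptide 110-148; 0% = full assay without inhibitor and 100% = GST in place of GST-Vif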)). Settings: hits give high values.

| Compound | inhibition |
| --- | --- |
| CC(=O)Nc1ccc(N=Cc2c(O)c3ccccc3oc2=O)cc1 | -14.5% |
| COc1ccc(-c2oc3ncnc(N)c3c2-c2ccccc2)cc1 | -1.94% |
| Cc1ccc(-c2oc3ncnc(N)c3c2-c2ccc(C)cc2)cc1 | -8.91% |
| Cc1c(NC(=O)COc2ccc(C(C)C)cc2)c(=O)n(-c2ccccc2)n1C | -8.62% |
| CCCCCCC(O)(c1ccccc1)C(CN1CCOCC1)c1ccccc1 (centres undefined) | 0.34% |
| CCc1noc(C)c1C(=O)Nc1ccc(F)c(F)c1 | -2.68% |
| Cc1noc(N)c1C(=O)Nc1ccc(F)c(Cl)c1 | -9.43% |
| Cc1nc2scc(-c3ccc(Cl)cc3)c2c(=O)o1 | 19.2% |
| CCOc1ccc(C(=O)COc2ccc(NC(C)=O)cc2)cc1 | 6.05% |
| CCOC(=O)C1=C(C)NC(C)=C(C(=O)OCC)C1c1ccco1 | 22.4% |
| CCOC(=O)C1=C(N)n2c(s/c(=C/c3ccccc3)c2=O)=C(C(=O)OCC)C1c1ccccc1 (centres undefined) | -3.94% |
| CCOC(=O)C1=c2s/c(=C\c3ccncc3)c(=O)n2C(N)=C(C(=O)OC)C1c1ccncc1 (centres undefined) | -6.47% |
| CCOC(=O)C1=C(N)n2c(s/c(=C\c3cccs3)c2=O)=C(C(=O)OCC)C1c1cccs1 (centres undefined) | -6.07% and -0.48% |
| CCOC(=O)C1=c2s/c(=C\c3cccnc3)c(=O)n2C(N)=C(C(=O)OC)C1c1cccnc1 (centres undefined) | -8.08% |
| CCOC(=O)C1=C(N)n2c(s/c(=C\c3ccncc3)c2=O)=C(C(=O)OCC)C1c1ccncc1 (centres undefined) | -12.8% |
| Cc1cc(SCC(=O)OC(C)C(=O)N(C)c2ccccc2)nc2ccccc12 (centres undefined) | -7.66% |
| COC(=O)c1ccc(CNC(=O)Cn2nnnc2CN(C)C(C)C)cc1 | -4.98% |
| COCCNC(=O)CSc1cc(-c2ccccc2)c2ccc(OC)cc2n1 | -24.8% |
| COc1ccccc1CNC(=O)c1ccc(OC(C)C)cc1 | -1.85% |
| O=C(NCc1cccnc1)c1nn2cccnc2c1Cl | 14.7% |
| O=C(CSc1nnc2ccccn12)NNC(=O)c1cccc([N+](=O)[O-])c1 | -9.15% |
| COc1cc2nc(CCc3ccccc3)oc(=O)c2cc1OC | 19.2% |
| Clc1cc2nc3ccccn3c2cc1Cl | -1.52% |
| N#Cc1ccc2c(c1)nc1ccccn12 | 16.5% |
| CC1=CN2CC(O)CN=C2C=C1 (centres undefined) | -3.44% |

| Compound | inhibition |
| --- | --- |
| Cc1cnc(C(=O)OCC(=O)N(Cc2ccccc2)C(C)(C)C)cn1 | -7.28% |
| Cc1cc(C(=O)OCC(=O)c2ccc3c(c2)OCCO3)c(C)o1 | 7.16% |
| COC(=O)CCN(C(=O)c1ccc(Cl)c([N+](=O)[O-])c1)c1ccccn1 | 21.1% |
| CN1c2ccc([N+](=O)[O-])cc2N(C)C1(C)c1ccccc1 (centres undefined) | -8.03% |
| O=[N+]([O-])c1ccc2c(c1)N([O-])C1(CCCCC1)[N+]2=O | -0.91% |
| O=C(COC(=O)c1ccc(S(=O)(=O)N2CCOCC2)cc1)Nc1ccccc1F | -5.99% |
| C=CCN(CC=C)C(=S)NC(=O)c1ccc(C)c(Br)c1 | 3.99% |
| C=CCN(CC=C)C(=S)NC(=O)c1ccc(OC)c(Br)c1 | 3.9% |
| C[n+]1ccn(CC(=O)c2cccs2)c1 | -0.3% |
| O=[N+]([O-])c1ccc2nc(CN3CCCCC3)[nH]c2c1 | -2.67% |
| Nc1ccc(C(=O)NCCCCCCNC(=O)c2ccc(N)cc2)cc1 | -3.48% |
| Nc1ccc(C(=O)C(=O)c2ccc(N)cc2)cc1 | -4.86% |
| CC(C)=CCN1CCN(Cc2cccn2-c2nccs2)CC1CCO (centres undefined) | 3.13% |
| C/C(=N\NC(=O)CNC(=O)c1ccco1)c1ccc(Br)cc1 | -0.8% |
| COc1ccc(/C=C/c2nc3ccccc3c(=O)n2-c2cccc(C(=O)O)c2)cc1 | -12.6% |
| CCn1c(/C=C/c2ccc(O)c(O)c2)nc2ccccc2c1=O | 23.1% |
| N#Cc1c(N)sc2c1CCCCCC2 | 22.4% |
| CC1(C)Cc2c(C#N)c(N)sc(=S)c2CO1 | 18.9% |
| CS(=O)(=O)N1CCC(C(=O)Nc2cccc(C(F)(F)F)c2)CC1 | 30.5% |
| COc1ccc(CCNC(=O)COC(=O)/C=C/c2ccc3c(c2)OCO3)cc1 | -7.05% |
| COc1ccc(CCn2c(N)cc(=O)[nH]c2=O)cc1OC | -7.47% |
| COc1ccc(CCn2c(O)c(C=Nc3cccc(F)c3)c(=O)[nH]c2=O)cc1OC | 22.7% |
| CCc1ccc(-n2c(O)c(C=NCCN(CC)CC)c(=O)[nH]c2=O)cc1 | 1.67% |
| CC(=O)N1CCN(c2ccc(N=Cc3c(O)n(Cc4ccccc4)c(=O)[nH]c3=O)cc2)CC1 | 15.1% |
